Hits are enriched below; roughly 2% of the tested compounds scored in any of these assays.
KKLEB cytotox: counter-screen for CF NF-kB inhibitors: cytotoxicity | KKLEB CF airway cells viability, ATPlite luminescence, overnight; hits give low values; cells stimulated with P. aeruginosa culture filtrate | activity change (cytotoxicity), % at 5 µM | 360,000 compounds, 0.36% hits | AID 602141;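 active = corrected activity change at or below -50% at 5 µM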
LGR2 inh: Drosophila LGR2 receptor signaling inhibition | HEK293 LGR2, CRE-luciferase, bursicon-stimulated, 4 h | inhibition, % at 9.99 µM | 380,000 compounds, 0.35% hits;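 active = drop in luminescence signal, shown as inhibition above about 50% in the replicate tests, limit read from the data, passing the limit was not always enough; inconclusive = probably only some replicates passing the limit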;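 also: agonist challenge used bursicon conditioned medium at about half maximal strength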
CF NFkB inh: blocks PAF-induced NF-kB reporter in cystic fibrosis cells; KKLEB NF-kB-GFP reporter, GFP fluorescence overnight; inhibition, % at 5 µM; 360,000 compounds, 0.86% hits;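 active = at least 50% inhibition at 5 µM, scaled per plate between neutral and stimulator controls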;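 also: PAF is a Pseudomonas aeruginosa culture filtrate used as stimulus; plate controls were PAF-stimulated DMSO wells for no effect and unstimulated DMSO wells for full effect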
Shn3 3UTR inh: reduces Shn3 3'UTR luciferase signal in osteoblasts; Clone20 osteoblast Shn3 3'UTR firefly luciferase, 24 h; inhibition, % at 12.5 µM; 360,000 compounds, 0.52% hits;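 active = mean inhibition of at least 75% with every replicate also reaching 75%; inconclusive = mean inhibition at least 75% but some replicate below; inactive = mean inhibition below 75%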;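 also: 0% = median of neutral control wells and 100% = pilot-screen positive control compound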
EWS-Fli inh: inhibitors of EWS/Fli oncoprotein transcriptional activity; A673 NR0B1-luciferase reporter, viability-normalised; inhibition, % at 12.6 µM; 350,000 compounds, 0.67% hits;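 active = mean inhibition of at least 50% after viability correction, with every replicate also passing that limit; inconclusive = mean reaches 50% but only one of two replicates passes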;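 also: firefly luciferase signal divided by Alamar Blue viability fluorescence both relative to DMSO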
PAX8 inh HTS: PAX8 transcriptional activity inhibition; RMG-I TPO-luciferase reporter, SteadyGlo, 24 h; inhibition, % at 12.6 µM; 360,000 compounds, 1.2% hits;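 active = mean replicate inhibition at least 60% with every replicate also reaching 60%; inconclusive = only one of the two criteria is met; inactive = mean below 60% and not all replicates reaching 60%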;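 also: luciferase light reporting Pax8 driven TPO promoter activity; plate controls were median of neutral control wells for no effect and mitoxantrone controls for full effect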
Starred values were filed as active, the others as inactive; ? = inconclusive; . = no result given; ! = repeats disagree.

SMILES | KKLEB cytotox | LGR2 inh | CF NFkB inh | Shn3 3UTR inh | EWS-Fli inh | PAX8 inh HTS
O=C(Nc1ccc(-c2ccccc2)cc1)[C@H]1[C@H](CO)[C@H]2Cn3c(cccc3=O)[C@@H]1N2Cc1ccccc1 | . | -4 | . | . | -1 | .
Cc1ccc(CN2CC(=O)N3[C@@H](CO)[C@H](c4ccc(-c5ccccc5F)cc4)[C@@H]3C2)cc1 | . | -7 | . | . | -1 | .
N#Cc1ccc2nc(-c3ccc(CN4CCC(c5nc6ccccc6[nH]5)CC4)cc3)c(-c3ccccc3)nc2c1 | . | 16 | . | . | 18 | 78*
CC[C@]12c3[nH]c4ccc(Cl)cc4c3CCN1C(=O)[C@@H](CC(=O)NC/C=C(\C)CCC=C(C)C)C[C@@H]2C(=O)N1CCN(C(=O)c2ccco2)CC1 | -25 | 18 | 33 | 15 | 19 | 82*
CCc1ccc(-c2nc(C(N)=O)c3[nH]c(=O)n(-c4ccccc4OC)c3n2)cc1 | -19 | . | -10 | 0 | 63* | 3
COc1ccc(S(=O)(=O)Nc2ccc3c(c2)CC(=O)N([C@@H](C)CO)C[C@@H](C)[C@@H](CN(C)S(=O)(=O)c2cccs2)O3)cc1 | . | 1 | . | . | 11 | -20
O=S(=O)(N/N=C\c1c(F)cccc1Cl)c1ccc(Cl)cc1 | 12 | . | -14 | -9 | . | .
N#Cc1cccc(-c2ccc([C@H]3[C@H]4CN(C(=O)Nc5ccc(F)cc5)CCCCN4[C@H]3CO)cc2)c1 | . | -5 | . | . | 2 | 24
CO[C@H]1CN(C)C(=O)c2cc(NC(=O)c3ccc(-c4ccccc4)cc3)ccc2OC[C@@H](C)NC[C@@H]1C | . | 22 | . | . | 2 | 112*
O=C(NNC(=O)C12CC3CC(CC(C3)C1)C2)c1ccccc1F | -5 | 8 | 12 | -12 | -3 | 81*
CC(O)CC(=O)OC[C@]12CC[C@H]3[C@@](C)(CC[C@H]4C(C)(C)CCC[C@]34C)[C@@H]1CC(C1=CC(=O)OC1O)O2 (some centres undefined) | -88* | . | 104* | 93* | 59* | .
C[C@@H]1CN([C@@H](C)CO)C(=O)Cc2cc(NS(=O)(=O)c3ccc(Cl)cc3)ccc2O[C@H]1CN(C)Cc1ccc(Oc2ccccc2)cc1 | . | 8 | . | . | -23 | 106*
C/C=C(\C)C(=O)OC1[C@H](OC(C)=O)C2(CO)C(CC1(C)C)C1=CCC3C4(C)CCC(O[C@@H]5O[C@H](C(=O)O)[C@@H](O[C@@H]6O[C@H](CO)[C@@H](O)[C@H](O)[C@H]6O)[C@H](O)[C@H]5O[C@H]5O[C@H](CO)[C@@H](O)[C@H](O)[C@H]5O)[C@](C)(CO)C4CCC3(C)[C@]1(C)C[C@H]2O (some centres undefined) | -89* | . | 91* | 58 | . | .
CCCNC(=O)C[C@@H]1CC[C@@H]2[C@H](COC[C@@H](O)CN2Cc2cccc(F)c2)O1 | . | -1 | . | . | 1 | -4
C[C@@H]1CN([C@@H](C)CO)C(=O)c2cc(C#CCC3CCCC3)cnc2O[C@@H]1CN(C)S(=O)(=O)c1cccs1 | . | 5 | . | . | -15 | 19
CC(C)NC(=O)NC(=O)COC(=O)c1c2c(nc3ccccc13)CCC2 | 1 | 9 | 18 | 66 | 10 | 36
COc1ccc(/C=C2\SC(=O)N(CC(=O)Nc3cccc(C)c3)C2=O)cc1O | -5 | -17 | 4 | 0 | 72* | -11
Cc1ccc(S(=O)(=O)CCC(=O)Nc2nc(-c3ccccn3)cs2)cc1 | 1 | -8 | 14 | 42 | 19 | 80*
COC(=O)C1CCN(C(=O)c2ccc(Cl)c(S(=O)(=O)NCc3cccnc3)c2)CC1 | -12 | . | 10 | 4 | . | .
COc1ccc(S(=O)(=O)N(C)C[C@H]2OCCCC[C@@H](C)Oc3ccc(NS(=O)(=O)c4ccc(F)cc4)cc3C(=O)N([C@@H](C)CO)C[C@@H]2C)cc1 | . | -8 | . | . | 6 | 44
C/C(CC(=O)NCc1ccco1)=N\NC(=O)COc1ccc(Cl)cc1Cl | -9 | 14 | 8 | -15 | 2 | 12
O=C(Nc1c(Cl)cccc1Cl)Oc1cccc2cccnc12 | -21 | 4 | 12 | 75 | 26 | 73*
CCCCc1nnc(NC(=O)CCS(=O)(=O)c2ccc(C)cc2)s1 | -8 | -2 | 28 | 4 | -24 | 79*
